Screens (PubChem BioAssay)
Hits are enriched below; roughly 4% of the tested compounds scored in any of these assays.
Beta apoptosis = beta cell apoptosis inhibition; INS-1E cytokine-induced death, ATP luminescence, 48 h; percent of positive-control rescue, neutral wells zero; protection from apoptosis, % (test concentration not listed); hit rate 0.8% among 300,000;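 active = Every replicate reaches about 75%, or at least half do and their mean reaches it too, limit read from the data; inconclusive = At least half of replicates reach the limit but their mean does not; inactive = Under half of replicates reach the limit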;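 also: 0% = cytokine-treated negative control wells and 100% = positive control rescue; higher means more ATP so stronger rescue from cytokine killing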
Mdm2-MdmX inh = disrupts the human Mdm2-MdmX interaction | SaOS-2 split-luciferase Mdm2/MdmX complementation, luminescence | inhibition, % at 8 µM | hit rate 3% among 330,000 | AID 485346;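 active = inhibition of at least 50% at 8 µM in the primary screen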
Target sequence (O15151 whole entry, looked up): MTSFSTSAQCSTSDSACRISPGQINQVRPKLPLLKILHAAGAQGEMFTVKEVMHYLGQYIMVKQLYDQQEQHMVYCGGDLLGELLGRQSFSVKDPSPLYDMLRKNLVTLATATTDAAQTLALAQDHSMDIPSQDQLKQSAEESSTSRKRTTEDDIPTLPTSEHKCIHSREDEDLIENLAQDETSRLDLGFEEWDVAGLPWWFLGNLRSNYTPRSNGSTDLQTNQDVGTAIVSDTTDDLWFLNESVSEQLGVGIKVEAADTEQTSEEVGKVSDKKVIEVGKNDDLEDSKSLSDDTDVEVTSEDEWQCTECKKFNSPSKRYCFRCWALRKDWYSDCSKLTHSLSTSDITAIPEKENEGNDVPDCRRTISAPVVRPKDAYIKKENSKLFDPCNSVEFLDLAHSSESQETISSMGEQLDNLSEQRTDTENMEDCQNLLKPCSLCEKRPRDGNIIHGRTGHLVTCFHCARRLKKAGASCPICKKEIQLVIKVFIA
Target sequence (Q00987 whole entry, looked up): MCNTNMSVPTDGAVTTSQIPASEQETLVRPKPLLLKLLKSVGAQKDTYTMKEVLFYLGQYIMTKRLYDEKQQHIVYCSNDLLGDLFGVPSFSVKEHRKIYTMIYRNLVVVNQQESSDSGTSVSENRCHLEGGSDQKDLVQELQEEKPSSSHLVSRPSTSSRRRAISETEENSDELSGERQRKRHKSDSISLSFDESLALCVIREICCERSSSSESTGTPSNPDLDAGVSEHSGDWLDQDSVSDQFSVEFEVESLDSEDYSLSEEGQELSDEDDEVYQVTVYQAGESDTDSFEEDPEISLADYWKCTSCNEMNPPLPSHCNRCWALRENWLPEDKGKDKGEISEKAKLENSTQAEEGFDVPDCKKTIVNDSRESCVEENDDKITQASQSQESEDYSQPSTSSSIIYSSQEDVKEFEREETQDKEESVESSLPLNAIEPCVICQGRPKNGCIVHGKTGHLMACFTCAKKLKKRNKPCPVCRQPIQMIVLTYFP
CSC inhib = cancer stem cell inhibition; inhibition, % at 7.5 µM; hit rate 1.1% among 300,000; AID 2717; cancer stem cell-like cells viability, luminescence; in the data active = inhibition above about 75%; inconclusive = no clear call, values can overlap the other calls; tested in HMLE shEcad cells
Gli-Sufu block = Gli-Sufu pathway antagonism; Sufu-KO-LIGHT fibroblasts, Gli luciferase reporter luminescence; inhibition, % at 5 µM; hit rate 0.74% among 340,000; AID 588413;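 active = inhibition above about 55%, limit read from the data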;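 also: 0% = DMSO-treated cells and 100% = wells with medium but no cells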
PAX8 inh HTS = lowers PAX8-driven luciferase in RMG-I cells | RMG-I TPO-luciferase reporter, SteadyGlo, 24 h | inhibition, % at 12.6 µM | hit rate 1.2% among 360,000 | AID 652154;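 active = mean replicate inhibition at least 60% with every replicate also reaching 60%; inconclusive = only one of the two criteria is met; inactive = mean below 60% and not all replicates reaching 60%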;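 also: luciferase light reporting Pax8 driven TPO promoter activity; plate controls were median of neutral control wells for no effect and mitoxantrone controls for full effect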
Shn3 3UTR inh = reduces Shn3 3'UTR luciferase signal in osteoblasts. Clone20 osteoblast Shn3 3'UTR firefly luciferase, 24 h. inhibition, % at 12.5 µM. hit rate 0.52% among 360,000. AID 588674;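 active = mean inhibition of at least 75% with every replicate also reaching 75%; inconclusive = mean inhibition at least 75% but some replicate below; inactive = mean inhibition below 75%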;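 also: 0% = median of neutral control wells and 100% = pilot-screen positive control compound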
Mdm2-MdmX conf = human Mdm2/MdmX binding inhibition, confirmed; shares compounds with Mdm2-MdmX inh; luminescent assay; inhibition, % at 8 µM; hit rate 55% among 10,000; in the data active = inhibition above about 40%
Full FLuc ctr = counter-screen for Mdm2/MdmX inhibitors: full-length luciferase. SaOS-2 full-length luciferase counterscreen, luminescence. inhibition, % at 8 µM. hit rate 77% among 6,200. shares compounds with Mdm2-MdmX inh;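 active = mean inhibition at 8 µM reaching about 37%, which flags the compound as non-specific, limit read from the data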;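 also: p53-null SaOS-2 cells with luciferase driven by a doxycycline-inducible promoter; compound on cells about two nights before reading with doxycycline added after day one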
An asterisk follows results filed as active; ? = inconclusive; . = no result given; ! = not active in a repeat.

SMILES | Beta apoptosis | Mdm2-MdmX inh | CSC inhib | Gli-Sufu block | PAX8 inh HTS | Shn3 3UTR inh | Mdm2-MdmX conf | Full FLuc ctr
COC(=O)C[C@H]1CC[C@@H]2[C@@H](COc3ccc(NC(=O)c4ccc(F)cc4)cc3C(=O)N2C)O1 | . | . | . | . | -2.2 | . | . | .
CCN1C(=O)c2cccc3c(S(=O)(=O)Nc4ncccc4C)ccc1c23 | 4.7 | 51.1* | -5.0 | 9.3 | . | 3.8 | 17.6 | .
Cc1ccc(S(=O)(=O)N(C)C[C@@H]2Oc3ccc(NS(=O)(=O)c4cn(C)cn4)cc3CC(=O)N([C@@H](C)CO)C[C@@H]2C)cc1 | . | . | . | . | -22.7 | . | . | .
CCN1CCN(Cc2ccc(NC(=O)c3ccc(C)c(NC(=O)N4CCNC4=O)c3)cc2C(F)(F)F)CC1 | 0.3 | 58.7* | -5.4 | 29.8 | -16.5 | 7.0 | 40.4*! | 82.6*
Cc1ccc(-n2c(C)c([N+](=O)[O-])c3ccc(O)c(CN(C)C)c32)cc1 | -6.5 | 85.1* | -26.6 | -8.3 | -10.0 | 19.5 | 80.0* | 54.3*
C[C@@H]1CN([C@H](C)CO)C(=O)c2cc(NC(=O)Nc3ccccc3)ccc2O[C@@H](C)CCCCO[C@H]1CN(C)Cc1ccccc1 | . | . | . | . | -18.7 | . | . | .
O=C(c1cnccn1)N1CC(=O)N2[C@H](CO)[C@H](c3ccc(C#CCc4ccccc4)cc3)[C@@H]2C1 | . | . | . | . | -11.3 | . | . | .
COCCCNC(=O)C[C@H]1C[C@H](C(=O)N2CCOCC2)[C@@]2(CCC3CCCC3)c3[nH]c4cc(-c5ccco5)ccc4c3CCN2C1=O | . | 5.9 | . | -6.0 | -3.8 | 27.4 | . | .
CO[C@H]1CN(C)C(=O)c2cc(NC(=O)c3cnccn3)ccc2OC[C@H](C)N(C(C)=O)C[C@@H]1C | . | . | . | . | -6.4 | . | . | .
Nc1c(C(=O)NC2CCCC2)c2nc3ccccc3nc2n1/N=C/c1cccnc1 | 0.9 | 51.1* | 45.0 | -5.7 | -5.7 | 5.9 | 23.1 | .
Cc1ccc(-c2cnc3c(c2)C(=O)N([C@H](C)CO)C[C@@H](C)[C@@H](CN(C)C(=O)c2ccccc2)O3)cc1 | . | . | . | . | -6.4 | . | . | .
COc1ccccc1CNC(=O)C[C@H]1CC[C@@H](NC(=O)CC2CC2)[C@@H](CO)O1 | . | . | . | . | -9.4 | . | . | .
CCC(=O)Nc1nc2ccccc2n1CCN1CCOCC1 | . | 5.3 | -19.4 | 21.2 | . | -20.5 | . | .
Cc1c(C(=O)N/N=C/c2c(O)ccc3ccccc23)nnn1-c1nonc1N | 85.7* | 67.2* | . | 46.8 | 32.6 | 84.8 | 81.2* | 52.2*
O=Cc1ccccc1OCCOc1ccccc1C=O | 20.4 | 51.4* | 52.8 | -1.4 | . | -8.3 | 42.9* | 90.7*
O=S1(=O)C=C(Sc2nc3cc(Cl)ccc3o2)c2ccccc21 | -11.6 | 96.8* | 8.7 | 2.2 | . | 99.9* | 96.0* | 51.2*
Cc1cccc(NC(=S)N=Nc2c(O)n(C)c3ccc(S(=O)(=O)N4CCOCC4)cc23)c1 | 40.9 | 54.2* | 28.8 | 29.3 | . | 70.1 | 53.8* | 64.1*
CN1CCN(c2ccc([N+](=O)[O-])cc2C(=O)c2ccc(Br)cc2)CC1 | 2.6 | 54.2* | 62.3 | 6.8 | 27.9 | 30.3 | 59.5* | 60.0*
Cc1ccc(S(=O)(=O)N[C@@H]2CC[C@@H](CC(=O)N3CCc4ccccc4C3)O[C@@H]2CO)cc1 | . | . | . | . | -0.5 | . | . | .
COc1ccc(NC(=O)c2cc(-c3cc(Cl)ccc3O)n[nH]2)c(OC)c1 | 5.6 | 68.7* | 10.7 | 4.3 | 8.2 | -23.1 | 2.8 | .
CC(C)(C)c1ccc(Cn2c(=O)cnc3ccccc32)cc1 | 12.7 | 71.5* | 72.5 | 31.6 | 27.1 | 80.6 | 77.3* | 25.9
CCCCCCCn1c(NC(=O)CC)nc2ccccc21 | 53.5 | 77.3* | 5.5 | -4.6 | 49.4 | 20.4 | 41.5* | 51.5*
CCN1C(=O)c2cccc3c(S(=O)(=O)Nc4ccccn4)ccc1c23 | -12.8 | 74.7* | 8.3 | 34.2 | -26.4 | -36.8 | 46.5* | 67.8*
CCOC(=O)Nc1ccc2c(c1)N(C(=O)CCN(CC)CC)c1ccccc1CC2 | . | -5.1 | 0.5 | 15.5 | 39.8 | -17.8 | . | .
Cc1ccc(C2CC(c3cccs3)=NN2C(=O)CSc2nc(=O)n3cc(C)ccc3n2)cc1 (stereo unspecified) | 12.1 | 39.1 | 2.1 | 2.3 | 15.4 | 34.1 | . | .
SMILES | Beta apoptosis | Mdm2-MdmX inh | CSC inhib | Gli-Sufu block | PAX8 inh HTS | Shn3 3UTR inh | Mdm2-MdmX conf | Full FLuc ctr
CCOC(=O)C1=C(COCCN)NC(C)=C(C(=O)OC)C1c1ccccc1Cl (stereo unspecified) | -2.7 | 61.9*! | 11.3 | -2.4 | -11.1 | -8.2 | 20.9 | .
O=C(Cn1ncc(Cl)c(Cl)c1=O)NC1CCS(=O)(=O)C1 (stereo unspecified) | -12.5 | 12.7 | -5.7 | -6.7 | 27.0 | 2.7 | . | .
C[C@H](CO)N1C[C@H](C)[C@@H](CN(C)Cc2ccc(C(=O)O)cc2)Oc2ccc(NC(=O)Nc3ccc(C(F)(F)F)cc3)cc2CC1=O | . | . | . | . | 21.9 | . | . | .
CN1CCN(c2ccccc2NC(=S)NC(=O)c2cc3ccccc3o2)CC1 | -3.7 | 91.7* | 0.8 | 4.7 | 7.6 | 10.4 | 17.6 | .
Cc1cc(C)cc(SCc2noc(C(=O)NCCN(C)C)c2C(=O)NCCN(C)C)c1 | 7.5 | 88.7* | 25.5 | 15.1 | 8.1 | 7.5 | 47.1* | 48.9*
COc1ccc(-c2csc(NC(=O)c3ccc(OCC(=O)N4CCOCC4)c(OC)c3)n2)cc1OC | 9.2 | 57.8* | 24.2 | -1.3 | 23.3 | 16.2 | 38.8 | .
Cn1nnnc1Sc1ncnc2scc(-c3ccc(Br)cc3)c12 | 2.4 | 99.2* | . | 14.9 | 99.5* | 96.0* | 100.0* | 53.0*
O=C(C[C@@H]1C[C@H]2c3cc(NS(=O)(=O)c4ccc(F)cc4)ccc3O[C@H]2[C@H](CO)O1)N1CCc2ccccc2C1 | . | . | . | . | 21.6 | . | . | .
C[C@@H]1CN([C@@H](C)CO)C(=O)c2cc(NC(=O)NC3CCCCC3)ccc2O[C@@H](C)CCCCO[C@H]1CN(C)C(=O)Nc1ccccc1 | . | . | . | . | -12.6 | . | . | .
COc1ccc(-c2cc(-c3cccnc3)c(C#N)c(N)n2)cc1 | -1.0 | 72.7* | 7.7 | 2.0 | 11.9 | -24.0 | 8.6 | .
COc1ccc(NC(=O)N(C)C[C@@H]2Oc3c(NS(=O)(=O)c4ccc(F)cc4)cccc3C(=O)N([C@@H](C)CO)C[C@H]2C)cc1 | . | . | . | . | -9.6 | . | . | .
CCCOc1ccc(CNC(=O)c2ccc3nc(N4CCOCC4)sc3c2)cc1 | 4.3 | 51.2* | 1.6 | -13.6 | 0.4 | 15.7 | 6.8 | .
CCN(CC)CCn1c2ccccc2c2cnc(N)c(C#N)c21 | 92.9* | 62.6* | -0.7 | -75.3 | . | -0.5 | 26.9 | .
Cn1c(SCC(=O)c2ccccc2)nnc1-c1ccncc1 | 1.7 | 1.1 | . | -19.6 | 0.8 | -11.6 | . | .
C[C@@H]1CN([C@H](C)CO)C(=O)c2cc(NS(=O)(=O)c3ccc(Cl)cc3)ccc2O[C@@H](C)CCCCO[C@@H]1CN(C)S(=O)(=O)c1cccs1 | . | . | . | . | 13.5 | . | . | .
CNC(=O)C[C@H]1CC[C@H]2[C@H](COc3ccc(NC(=O)Nc4cccc(F)c4)cc3C(=O)N2C)O1 | . | . | . | . | -16.3 | . | . | .
